Bioassay records from PubChem BioAssay.
Hits are enriched below; roughly 3.5% of the tested compounds scored in any of these assays.
BoNT A protease – BoNT/A light chain protease inhibitors, primary screen, biochemical, flow cytometry, MLPCN library; inhibition, % at 10 µM; actives 0.17% (n = 360,000); AID 588499, 2011; multiplex microsphere protease substrate cleavage; note: plate controls were buffer without enzyme for full effect and enzyme alone for no effect
BoNT F protease – BoNT/F light chain protease inhibitors, primary screen, biochemical, flow cytometry, MLPCN library | actives 0.22% (n = 360,000) | Multiplex microsphere protease cleavage assay | inhibition, % at 10 µM | Botulinum neurotoxin type F light chain protease (Clostridium botulinum) | AID 588497, 2011; in the data active = inhibition above about 35%, passing the limit was not always enough; inconclusive = no clear call, values can overlap the other calls; note: plate controls were buffer without enzyme for full effect and enzyme alone for no effect
3CLpro inhibitor – SARS-CoV 3CLpro protease inhibitors, primary screen, biochemical, quenched FRET; Replicase polyprotein 1ab (Severe acute respiratory syndrome coronavirus), P0C6X7; inhibition, % at 6 µM; recombinant SARS-CoV 3CLpro, quenched FRET peptide cleavage; AID 1706, 2009; actives 0.14% (n = 290,000); in the data active = inhibition above about 12%
Anthrax LF inh2 – Bacillus anthracis LF protease inhibitors, primary screen, biochemical, multiplex microsphere, MLPCN library. Lethal factor (Bacillus anthracis), P15917. multiplex microsphere protease cleavage assay. inhibition, % at 10 µM. actives 0.12% (n = 360,000); note: plate controls were buffer without enzyme for full effect and enzyme alone for no effect
Target sequence (P15917 whole entry, looked up): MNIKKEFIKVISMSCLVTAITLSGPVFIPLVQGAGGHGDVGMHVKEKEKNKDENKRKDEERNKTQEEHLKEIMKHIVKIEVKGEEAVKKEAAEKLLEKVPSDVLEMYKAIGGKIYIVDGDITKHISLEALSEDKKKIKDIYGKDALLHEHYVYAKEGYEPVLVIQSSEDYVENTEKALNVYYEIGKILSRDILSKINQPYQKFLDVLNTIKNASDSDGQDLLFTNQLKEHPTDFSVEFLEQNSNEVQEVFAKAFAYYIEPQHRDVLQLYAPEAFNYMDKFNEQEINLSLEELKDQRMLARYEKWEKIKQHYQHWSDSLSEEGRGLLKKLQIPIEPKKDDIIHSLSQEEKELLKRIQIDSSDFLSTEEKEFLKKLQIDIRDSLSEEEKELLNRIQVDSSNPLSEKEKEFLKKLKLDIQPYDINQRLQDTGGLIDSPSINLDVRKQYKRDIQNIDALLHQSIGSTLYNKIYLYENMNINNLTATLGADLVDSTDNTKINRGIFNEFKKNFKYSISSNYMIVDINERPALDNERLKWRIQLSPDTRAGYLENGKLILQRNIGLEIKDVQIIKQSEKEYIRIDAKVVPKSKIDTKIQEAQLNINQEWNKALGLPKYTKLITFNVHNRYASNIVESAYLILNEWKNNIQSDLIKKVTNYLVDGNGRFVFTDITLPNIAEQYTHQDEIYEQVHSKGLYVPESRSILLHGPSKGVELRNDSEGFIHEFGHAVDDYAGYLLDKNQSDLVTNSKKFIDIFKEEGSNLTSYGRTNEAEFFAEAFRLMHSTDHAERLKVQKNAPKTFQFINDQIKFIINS
Bead autofluor – flagged as autofluorescent in microsphere protease counterscreen | compound autofluorescence counterscreen, microsphere flow cytometry; hits give high values | fluorescence intensity (concentration not given with the values) | actives 3.1% (n = 360,000); in the data active = fluorescence intensity above about 16000; inconclusive = no clear call, values can overlap the other calls
Active calls of the source: *. Cut-off read from the data, not from the text of the source, unless noted: active = inhibition above about 30%; inconclusive = no clear call, values can overlap the other calls; inactive = below that.

How did CCOC(=O)c1cc(C(=O)Nc2ccc(C)c(F)c2)nn1C do in these assays?
BoNT A protease: -3.2; BoNT F protease: -5.6; 3CLpro inhibitor: 2.2; Anthrax LF inh2: -2.4; Bead autofluor: 21479*

How did COc1ccc(-c2nnnn2C)cc1S(=O)(=O)NCCc1ccccc1 do in these assays?
BoNT A protease: inconclusive; BoNT F protease: 2.7; 3CLpro inhibitor: -1.7; Anthrax LF inh2: 1.8; Bead autofluor: 19418*

Results for O=C(Cn1cnc2c(nnn2Cc2ccc(F)cc2)c1=O)NC1CCCC1 ?
BoNT A protease: 2.6; BoNT F protease: 4.5; 3CLpro inhibitor: -5.1; Anthrax LF inh2: 0.5; Bead autofluor: 22114*

Results for Cc1ccccc1OCC(=O)N1CCCc2ccccc21 ?
BoNT A protease: 0.2; BoNT F protease: -3.4; 3CLpro inhibitor: -4.4; Anthrax LF inh2: -0.1; Bead autofluor: 2477

How did Cc1nn(Cc2ccccc2)c2c1C(c1cccnc1)C(C#N)=C(N)O2 (centres undefined) do in these assays?
BoNT A protease: 0.7; BoNT F protease: 12.4; 3CLpro inhibitor: 1.9; Anthrax LF inh2: -1.8; Bead autofluor: 2402

How did Cc1ccc2c(Cl)c(C(=O)Nc3cc(C)on3)sc2c1 do in these assays?
BoNT A protease: -0.7; BoNT F protease: -2.1; 3CLpro inhibitor: 4.9; Anthrax LF inh2: -16.1; Bead autofluor: 10395

Results for O=C(CCc1ccccc1)Nc1cccnc1Cl ?
BoNT A protease: 4.9; BoNT F protease: 65.5*; 3CLpro inhibitor: -2.5; Anthrax LF inh2: inconclusive; Bead autofluor: 3754

How did COc1ccc(C)cc1NC(=O)NCCC1=CCCCC1 do in these assays?
BoNT A protease: -3.5; BoNT F protease: -5.4; 3CLpro inhibitor: -4.7; Anthrax LF inh2: -2.0; Bead autofluor: 21584*

How did COC(=O)C1=C(C)N(CC(C)C)C(=O)C1 do in these assays?
BoNT A protease: 0.5; BoNT F protease: 3.5; 3CLpro inhibitor: -1.6; Anthrax LF inh2: -0.4; Bead autofluor: 7676

Results for Cc1ccc(NC(=O)CN(C)C(=O)Cn2nnc(-c3ccccc3C)n2)cc1 ?
BoNT A protease: -0.3; BoNT F protease: -5.1; Anthrax LF inh2: 0.9; Bead autofluor: 3028

How did Cc1ccc(-c2cc(NC(=O)CSc3n[nH]c(N)n3)n(-c3ccccc3)n2)cc1 do in these assays?
BoNT A protease: 0.5; BoNT F protease: 3.7; 3CLpro inhibitor: -2.1; Anthrax LF inh2: -3.8; Bead autofluor: 4856

What do the screens show for `COc1cc(OC)cc(C(=O)N2CCN(C3CCCCC3)CC2)c1`?
BoNT A protease: -0.6; BoNT F protease: 4.9; 3CLpro inhibitor: -6.2; Anthrax LF inh2: -3.4; Bead autofluor: 3788

What do the screens show for `N#CC1=C(Nc2ccc(Br)cc2)CCC1`?
BoNT A protease: -2.1; BoNT F protease: -10.5; 3CLpro inhibitor: -5.4; Anthrax LF inh2: -4.7; Bead autofluor: 16939*

What do the screens show for `COC(=O)c1ccccc1OP1(=O)COc2ccccc2OC1`?
BoNT A protease: inconclusive; BoNT F protease: -3.4; 3CLpro inhibitor: 1.3; Anthrax LF inh2: -1.2; Bead autofluor: 22712*

How did COc1ccc(-c2noc(CCC(=O)NCc3cccnc3)n2)cc1 do in these assays?
BoNT A protease: -0.9; BoNT F protease: -4.4; 3CLpro inhibitor: 1.0; Anthrax LF inh2: 1.1; Bead autofluor: 23172*

Results for CCOC(=O)CNC(=O)CSc1nc2sc(C)c(C)c2c(=O)n1C ?
BoNT A protease: -1.9; BoNT F protease: -4.8; 3CLpro inhibitor: 1.7; Anthrax LF inh2: -1.8; Bead autofluor: 23793*

How did CCOc1ccc2[nH]c(=O)c(CN(Cc3cccnc3)C(=O)Nc3ccccc3OC)cc2c1 do in these assays?
BoNT A protease: 0.2; BoNT F protease: 0.1; 3CLpro inhibitor: 3.4; Anthrax LF inh2: -8.0; Bead autofluor: 2483

Results for Cc1ccc(S(=O)(=O)N2CCCCC2)cc1NC(=O)c1nn(C)c(=O)c2ccccc12 ?
BoNT A protease: -0.3; BoNT F protease: 8.0; Anthrax LF inh2: -1.8; Bead autofluor: 5622

Results for COc1cc(CN2CCC(C(=O)NC3CCCC3)CC2)cc(Br)c1O ?
BoNT A protease: -1.1; BoNT F protease: -4.7; 3CLpro inhibitor: -3.5; Anthrax LF inh2: -2.6; Bead autofluor: 23761*

What do the screens show for `COc1cc(OC)cc(C(=O)NN2CCCCC2)c1`?
BoNT A protease: -4.1; BoNT F protease: -5.7; 3CLpro inhibitor: -2.0; Anthrax LF inh2: -0.6; Bead autofluor: 25088*

Results for Cc1sc2nc(SCC(=O)NCCO)n(C)c(=O)c2c1C ?
BoNT A protease: inconclusive; BoNT F protease: 0.2; 3CLpro inhibitor: -0.4; Anthrax LF inh2: -10.5; Bead autofluor: 21991*

What do the screens show for `Cc1cccc(NC(=O)COc2ccc3c(c2)CCC3)n1`?
BoNT A protease: 4.3; BoNT F protease: 13.0; Anthrax LF inh2: -4.9; Bead autofluor: 4094

What do the screens show for `OCC1OC(n2cnc3cc(Cl)c(Cl)cc32)C(O)C1O` (centres undefined)?
BoNT A protease: -0.2; BoNT F protease: 2.3; Anthrax LF inh2: -2.3; Bead autofluor: 6392

What do the screens show for `CCOc1ccccc1NC(=O)c1ccc(S(=O)(=O)N(C)c2ccccc2)cc1`?
BoNT A protease: -0.4; BoNT F protease: -7.9; Anthrax LF inh2: -13.2; Bead autofluor: 3483

How did CC1(C(=O)NC2CCCC2)CCC(=O)N1Cc1ccccc1 (centres undefined) do in these assays?
BoNT A protease: inconclusive; BoNT F protease: 0.2; 3CLpro inhibitor: -0.3; Anthrax LF inh2: -2.9; Bead autofluor: 23334*

How did Cc1ccc(SCCC(=O)Nc2nccs2)cc1 do in these assays?
BoNT A protease: -0.5; BoNT F protease: -14.9; 3CLpro inhibitor: 0.1; Anthrax LF inh2: -6.7; Bead autofluor: 5651

What do the screens show for `COc1ccc(C2=NN(C(=O)CN3CCCCC3)C(c3ccc(OC)cc3)C2)cc1` (centres undefined)?
BoNT A protease: inconclusive; BoNT F protease: inconclusive; 3CLpro inhibitor: -2.0; Anthrax LF inh2: -2.4; Bead autofluor: 4424

What do the screens show for `O=C(OCC(=O)N1CCc2ccccc21)c1ccc(Cl)nc1`?
BoNT A protease: 0.4; BoNT F protease: -1.9; 3CLpro inhibitor: -0.5; Anthrax LF inh2: 0.8; Bead autofluor: 23913*

Results for O=C(c1ccncc1)N(Cc1cc2ccccc2[nH]c1=O)C1CCCCC1 ?
BoNT A protease: -0.7; BoNT F protease: -0.8; 3CLpro inhibitor: -1.2; Anthrax LF inh2: -0.7; Bead autofluor: 20954*

How did CC(=O)c1cccc(NC(=O)c2cc(-c3ccc(F)cc3)on2)c1 do in these assays?
BoNT A protease: 5.9; BoNT F protease: 6.5; 3CLpro inhibitor: 4.2; Anthrax LF inh2: -0.6; Bead autofluor: 19126*

Results for CCOC(=O)CNC(=S)N(Cc1ccc(C)cc1)Cc1ccc(C)o1 ?
BoNT A protease: 2.7; BoNT F protease: 23.1; 3CLpro inhibitor: 3.5; Anthrax LF inh2: -1.2; Bead autofluor: 2125
